What all share (test): universal protein binding microarray (PBM); transcription factors of Arabidopsis thaliana; high values mean tight binding
In one assay the target is T1, GST-ANAC092(1-176) (Arabidopsis thaliana, UniProt Q9FKA0 1-176).
T1 sequence: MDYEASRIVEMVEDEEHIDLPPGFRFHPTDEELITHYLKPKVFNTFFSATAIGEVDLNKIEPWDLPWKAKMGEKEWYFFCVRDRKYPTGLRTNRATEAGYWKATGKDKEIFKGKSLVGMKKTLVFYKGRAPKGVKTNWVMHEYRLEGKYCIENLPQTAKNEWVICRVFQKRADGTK
The conditions noted are these: protein: recombinant; tags: GST; chain copies: 2; dsDNA, one strand shown. In short, it runs like this: (§1)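 GST-tagged proteins (NAC-domain, full-length or DNA-binding-domain) were induced in cells, with zinc acetate supplied for zinc-finger proteins, then purified on glutathione–Sepharose 4B. Each was tested in duplicate at 200 to 500 nM final on custom all-10-mer Agilent 4 × 180K arrays rendered double-stranded by primer extension. The binding value is the normalised enrichment score (E-score) across gapped and ungapped 8-mers.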

The target in a further assay is T2, GST-ATAF1 NAC domain (Arabidopsis thaliana, UniProt Q39013 7-158).
T2 sequence: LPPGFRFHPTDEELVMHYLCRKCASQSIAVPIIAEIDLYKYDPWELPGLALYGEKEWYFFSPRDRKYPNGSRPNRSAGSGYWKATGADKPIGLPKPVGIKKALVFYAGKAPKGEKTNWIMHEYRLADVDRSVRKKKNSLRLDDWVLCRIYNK
The conditions noted are these: protein: recombinant; tags: GST; chain copies: 2; dsDNA, one strand shown. In short, it runs like this: as §1

Assay [1] deals with T3, GST-ANAC092(1-285) full length (Arabidopsis thaliana, UniProt Q9FKA0 1-285).
T3 sequence: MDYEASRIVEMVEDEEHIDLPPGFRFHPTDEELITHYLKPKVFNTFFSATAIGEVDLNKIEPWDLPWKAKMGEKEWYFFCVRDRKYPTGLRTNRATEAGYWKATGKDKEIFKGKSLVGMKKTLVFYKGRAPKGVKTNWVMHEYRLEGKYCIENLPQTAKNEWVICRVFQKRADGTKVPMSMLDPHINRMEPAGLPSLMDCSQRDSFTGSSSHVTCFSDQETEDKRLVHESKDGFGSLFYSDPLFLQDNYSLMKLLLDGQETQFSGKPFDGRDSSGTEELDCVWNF
The conditions noted are these: protein: recombinant; tags: GST; chain copies: 2; dsDNA, one strand shown. The method, boiled down:
as §1

A further assay concerns the target T4, GST-NAP(1-166) (Arabidopsis thaliana, UniProt O49255 1-166).
T4 sequence: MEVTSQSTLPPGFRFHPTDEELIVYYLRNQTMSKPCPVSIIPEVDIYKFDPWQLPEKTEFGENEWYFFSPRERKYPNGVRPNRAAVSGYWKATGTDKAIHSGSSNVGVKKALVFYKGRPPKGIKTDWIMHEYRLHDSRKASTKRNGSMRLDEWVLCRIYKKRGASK
The conditions noted are these: protein: recombinant; tags: GST; chain copies: 2; dsDNA, one strand shown. In short, it runs like this:
as §1

A further assay has as its target T5, GST-NST2(1-184) (Arabidopsis thaliana, UniProt Q9M274 1-184).
T5 sequence: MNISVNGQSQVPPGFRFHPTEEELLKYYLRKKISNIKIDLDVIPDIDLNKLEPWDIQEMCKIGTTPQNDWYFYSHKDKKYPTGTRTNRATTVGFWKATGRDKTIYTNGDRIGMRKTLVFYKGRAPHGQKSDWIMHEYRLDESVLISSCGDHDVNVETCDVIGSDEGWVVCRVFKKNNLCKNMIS
The conditions noted are these: protein: recombinant; tags: GST; chain copies: 2; dsDNA, one strand shown. In short, it runs like this: as §1

Another assay addresses T6, GST-SND1(1-203) (Arabidopsis thaliana, UniProt Q9LPI7 1-203).
T6 sequence: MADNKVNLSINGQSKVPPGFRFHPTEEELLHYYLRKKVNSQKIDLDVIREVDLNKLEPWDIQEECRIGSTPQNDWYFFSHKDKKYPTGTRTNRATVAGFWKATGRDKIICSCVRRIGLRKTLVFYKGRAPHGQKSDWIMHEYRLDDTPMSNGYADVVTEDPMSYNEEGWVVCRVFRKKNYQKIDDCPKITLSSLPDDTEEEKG
The conditions noted are these: protein: recombinant; tags: GST; chain copies: 2; dsDNA, one strand shown. In short, it runs like this: as §1

In another assay the target is T7, GST-VND7 NAC domain (Arabidopsis thaliana, UniProt Q9C8W9 9-158).
T7 sequence: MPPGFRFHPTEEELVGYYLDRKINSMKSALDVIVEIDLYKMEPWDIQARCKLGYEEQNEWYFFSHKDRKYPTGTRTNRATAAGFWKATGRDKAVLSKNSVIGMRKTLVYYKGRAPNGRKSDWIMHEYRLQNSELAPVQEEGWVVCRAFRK
The conditions noted are these: protein: recombinant; tags: GST; chain copies: 2; dsDNA, one strand shown. In short, it runs like this: as §1

Another assay concerns the target GST-WRKY1(266-371) (Arabidopsis thaliana, UniProt Q9SI37 266-371). The conditions noted are these: protein: recombinant; tags: GST; dsDNA, one strand shown. In short, it runs like this:
as §1

For a further assay, the target named is GST-NTL6(1-168) (Arabidopsis thaliana, UniProt Q9SCK6 1-168). The conditions noted are these: protein: recombinant; tags: GST; chain copies: 2; dsDNA, one strand shown. The method, boiled down: as §1
Chain of GST-NTL6(1-168) (Q9SCK6 1-168): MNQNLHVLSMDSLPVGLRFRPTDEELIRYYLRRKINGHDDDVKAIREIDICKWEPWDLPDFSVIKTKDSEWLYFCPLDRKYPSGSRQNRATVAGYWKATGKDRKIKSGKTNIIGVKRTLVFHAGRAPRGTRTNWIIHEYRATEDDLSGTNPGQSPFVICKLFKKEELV
A further assay concerns the target T8, GST-ANAC019 NAC domain (Arabidopsis thaliana, UniProt Q9C932 14-162).
T8 sequence: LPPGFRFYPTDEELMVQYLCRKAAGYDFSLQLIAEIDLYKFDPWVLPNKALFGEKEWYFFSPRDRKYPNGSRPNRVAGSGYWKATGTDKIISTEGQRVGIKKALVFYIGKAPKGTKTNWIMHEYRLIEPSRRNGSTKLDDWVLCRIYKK
The conditions noted are these: protein: recombinant; tags: GST; chain copies: 2; dsDNA, one strand shown. The method, boiled down:
as §1

For a further assay, the target named is T9, GST-NTL8 NAC domain (Arabidopsis thaliana, UniProt Q9XIN7 14-156).
T9 sequence: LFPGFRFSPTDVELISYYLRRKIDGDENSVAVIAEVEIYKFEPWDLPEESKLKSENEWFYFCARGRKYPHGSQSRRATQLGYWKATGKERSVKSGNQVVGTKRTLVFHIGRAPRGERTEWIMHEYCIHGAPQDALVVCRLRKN
The conditions noted are these: protein: recombinant; tags: GST; chain copies: 2; dsDNA, one strand shown. The method, boiled down:
as §1

Another assay concerns the target T10, GST-ANAC055(1-171) (Arabidopsis thaliana, UniProt Q9LDY8 1-171).
T10 sequence: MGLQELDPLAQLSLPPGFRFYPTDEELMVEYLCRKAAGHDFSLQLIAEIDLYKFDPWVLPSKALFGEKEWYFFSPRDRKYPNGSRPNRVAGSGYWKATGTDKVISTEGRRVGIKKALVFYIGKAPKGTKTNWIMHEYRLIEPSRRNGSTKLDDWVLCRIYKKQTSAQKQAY
The conditions noted are these: protein: recombinant; tags: GST; chain copies: 2; dsDNA, one strand shown. The method, boiled down: as §1

Chain of GST-WRKY1(266-371) (Q9SI37 266-371): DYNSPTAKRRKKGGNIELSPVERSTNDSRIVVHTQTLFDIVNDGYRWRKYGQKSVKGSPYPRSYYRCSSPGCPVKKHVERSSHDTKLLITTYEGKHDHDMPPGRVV

For GGCGTAAC, the binding signal was found to be 0.21 E-score with GST-ANAC092(1-176); 0.0594 E-score with GST-ATAF1 NAC domain; 0.277 E-score in assay [1]; 0.0618 E-score with GST-NAP(1-166); 0.129 E-score with GST-NST2(1-184); 0.421 E-score in the assay with GST-SND1(1-203). Moreover, the binding signal in the assay with GST-VND7 NAC domain was determined as 0.0835 E-score.

Take TGACCGAA: the values for the binding signal in the assay with GST-SND1(1-203) and with GST-WRKY1(266-371) were 0.0502 E-score and 0.459 E-score, respectively.

For the sequence TGAAGCAA, the binding signal in the assay with GST-ANAC092(1-176) was found to be 0.232 E-score; in the assay with GST-NTL6(1-168), 0.389 E-score; in the assay with GST-ANAC019 NAC domain, 0.0575 E-score; in assay [1] it was 0.32 E-score; in the assay with GST-NST2(1-184), 0.314 E-score; in the assay with GST-NTL8 NAC domain, 0.422 E-score. For the same sequence, the binding signal is 0.447 E-score with GST-SND1(1-203) and 0.187 E-score with GST-VND7 NAC domain.

Regarding AGCTTTCC, the binding signal with GST-ANAC092(1-176) came out at 0.171 E-score; with GST-NTL6(1-168), 0.233 E-score; in the assay with GST-ANAC019 NAC domain, 0.126 E-score; with GST-ANAC055(1-171), 0.111 E-score; in [1] it was 0.133 E-score; with GST-NTL8 NAC domain, 0.434 E-score. Moreover, the values for the binding signal with GST-SND1(1-203) and with GST-VND7 NAC domain were 0.123 E-score and 0.116 E-score, respectively.

In the case of TGACTTAA, the binding signal came to 0.342 E-score with GST-NTL6(1-168); 0.107 E-score with GST-ATAF1 NAC domain; 0.102 E-score in assay [1]; 0.183 E-score in the assay with GST-NST2(1-184); 0.249 E-score in the assay with GST-SND1(1-203); 0.089 E-score with GST-VND7 NAC domain. In addition, the binding signal with GST-WRKY1(266-371) stood at 0.427 E-score.

For the sequence AGGGTAAA, the binding signal with GST-ANAC092(1-176) came out at 0.1 E-score; in the assay with GST-NTL6(1-168), 0.0852 E-score; with GST-ANAC055(1-171), 0.0614 E-score; in [1], 0.0699 E-score; with GST-NAP(1-166) it was 0.0883 E-score; in the assay with GST-NST2(1-184), 0.14 E-score. Besides, the binding signal in the assay with GST-NTL8 NAC domain is 0.429 E-score; in the assay with GST-SND1(1-203), 0.153 E-score; with GST-VND7 NAC domain it was 0.108 E-score.

Take CCCCACCC: the binding signal with GST-ANAC092(1-176) was determined as 0.209 E-score; in the assay with GST-NTL6(1-168), 0.274 E-score; with GST-ANAC019 NAC domain it was 0.177 E-score; in the assay with GST-ANAC055(1-171), 0.0515 E-score; with GST-ATAF1 NAC domain, 0.234 E-score; in assay [1], 0.278 E-score. Further, the binding signal in the assay with GST-NST2(1-184) came out at 0.182 E-score; in the assay with GST-NTL8 NAC domain it was 0.277 E-score; with GST-SND1(1-203) it was 0.272 E-score; in the assay with GST-VND7 NAC domain, 0.171 E-score.

Regarding AAGTCAGT, the binding signal is 0.0862 E-score with GST-SND1(1-203) and 0.411 E-score with GST-WRKY1(266-371).

With GTCAAACA, the binding signal in assay [1] was 0.11 E-score; in the assay with GST-SND1(1-203), 0.0891 E-score; in the assay with GST-VND7 NAC domain, 0.0699 E-score; in the assay with GST-WRKY1(266-371), 0.475 E-score.

(Values after article PMC4081100, “A DNA-binding-site landscape and regulatory network analysis for NAC transcription factors in Arabidopsis thaliana”.)
